{
  "source": "paper PMC6664820",
  "about": "“Novel natural and synthetic inhibitors of solute carriers SGLT1 and SGLT2” (Pharmacology Research & Perspectives, 2019)",
  "note": "Hit rate of the full screen: of about 1,900 compounds, about 40 (2%) showed an effect of 50% or more. The full list was thinned out, with strong results kept by preference.",
  "data": [
    {"biological_target": "human SGLT1 (hSGLT1) (human, UniProt P13866)", "sequence (P13866 whole entry, looked up)": "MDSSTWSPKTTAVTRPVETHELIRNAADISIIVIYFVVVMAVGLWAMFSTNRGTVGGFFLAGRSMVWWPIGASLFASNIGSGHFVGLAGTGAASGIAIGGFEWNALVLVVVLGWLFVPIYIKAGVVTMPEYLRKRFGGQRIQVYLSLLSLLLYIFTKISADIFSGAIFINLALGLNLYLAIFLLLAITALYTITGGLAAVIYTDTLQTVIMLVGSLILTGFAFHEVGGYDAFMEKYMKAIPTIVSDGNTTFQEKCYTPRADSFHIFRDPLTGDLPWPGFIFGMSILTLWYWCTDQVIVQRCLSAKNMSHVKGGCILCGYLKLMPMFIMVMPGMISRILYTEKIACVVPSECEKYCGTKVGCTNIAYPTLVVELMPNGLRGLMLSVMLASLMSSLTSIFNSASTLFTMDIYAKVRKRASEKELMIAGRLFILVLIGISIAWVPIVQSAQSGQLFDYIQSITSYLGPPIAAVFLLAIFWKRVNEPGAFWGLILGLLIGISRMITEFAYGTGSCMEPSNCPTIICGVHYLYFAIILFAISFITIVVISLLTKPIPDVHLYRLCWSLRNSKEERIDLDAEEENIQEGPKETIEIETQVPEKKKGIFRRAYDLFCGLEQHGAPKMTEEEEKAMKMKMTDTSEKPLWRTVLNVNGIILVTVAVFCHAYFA", "assay": "primary screen, percent of control activity; higher = less effect of the substance", "parameters": "single well", "settings": "50 µM", "description": "Two days before the assay, CHO‐wild type and CHO‐hSGLT1 cells were seeded in maintenance medium at 25 000 cells/well in clear‐bottom black 96‐well cell culture plates. Before the assay, cells were washed 3 times with 150 μL/well D‐glucose free DMEM with 0.3% (w/v) BSA. Library compounds at 50 μmol/L (singlicate) prepared in D‐glucose free DMEM with 160 μmol/L 1‐NBD‐glucose and 0.3% (w/v) BSA and negative controls (triplicate) were added at 100 μL/well and placed in a humidified incubator at 37°C with 5% CO2 for 90 minutes. Next, cells were washed 3 times with DMEM with 0.3% (w/v) BSA (150 μL/well). Care was taken to remove all medium after the last wash. Finally, 1‐NBD‐glucose was extracted from the cells by adding 10 μL/well isopropanol and orbital shaking for 5 minutes at 600 rpm, followed by incubation in the dark for 30 minutes. Fluorescence was measured on a Tecan Infinite M200 Microplate Reader (Tecan, Männedorf, Switzerland) with excitation at 445 nm and emission at 525 nm. The amount of 1‐NBD‐glucose taken up by the CHO‐wild type or CHO‐hSGLT1 cells in the presence or absence of test compounds was interpolated from 1‐NBD‐glucose calibration standards. The background uptake by CHO‐wild type was subtracted from the uptake by CHO‐hSGLT1. Background corrected uptake with test compound was expressed as a percentage of corrected uptake without test compound.", "units": {"NORMALIZED SGLT1 ACTIVITY (%)": "%"}, "values": [
      {"smiles": "CC1(C)Oc2ccc3ccc(=O)oc3c2CC1O", "note": "(centres unmarked)", "NORMALIZED SGLT1 ACTIVITY (%)": 159},
      {"smiles": "C[C@H](COc1ccccc1)N[C@H](C)[C@H](O)c1ccc(O)cc1.Cl", "NORMALIZED SGLT1 ACTIVITY (%)": 119},
      {"smiles": "Cn1c(=O)c2c(ncn2CCCl)n(C)c1=O", "NORMALIZED SGLT1 ACTIVITY (%)": 183},
      {"smiles": "CN(C)CCCN1c2ccccc2Sc2ccc(C(F)(F)F)cc21.Cl", "NORMALIZED SGLT1 ACTIVITY (%)": 62},
      {"smiles": "CC(=O)[C@H]1CCC2C3CCC4=CC(=O)CC[C@]4(C)C3CC[C@@]21C", "note": "(some centres unmarked)", "NORMALIZED SGLT1 ACTIVITY (%)": 38},
      {"smiles": "CC(C)=CCCC1(C)C=Cc2c(O)c3c(c(CC=C(C)C)c2O1)OC12C(=CCCC1C(C)(C)O[C@@]2(C/C=C(\\C)C(=O)O)C(=O)O)C3=O", "note": "(some centres unmarked)", "NORMALIZED SGLT1 ACTIVITY (%)": 39},
      {"smiles": "COc1ccc(C(=O)CC(=O)O)c2c1C=CC(C)(C)O2", "NORMALIZED SGLT1 ACTIVITY (%)": 115},
      {"smiles": "CNC(C)[C@H](O)c1ccccc1.Cl", "note": "(some centres unmarked)", "NORMALIZED SGLT1 ACTIVITY (%)": 106},
      {"smiles": "COc1ccc2c(c1)OC/C(=C/c1ccc(O)c(O)c1)C2=O", "NORMALIZED SGLT1 ACTIVITY (%)": 249},
      {"smiles": "Nc1ccc(S(=O)(=O)NC(=O)c2ccccc2)cc1", "NORMALIZED SGLT1 ACTIVITY (%)": 100},
      {"smiles": "COC(=O)[C@H]1[C@H]2C[C@H]3c4[nH]c5cc(OC)ccc5c4CCN3C[C@H]2C[C@@H](OC(=O)c2cc(OC)c(OC)c(OC)c2)[C@@H]1OC", "NORMALIZED SGLT1 ACTIVITY (%)": 345},
      {"smiles": "CC(C)CCCC(C)[C@H]1CCC2C3CC=C4C[C@@H](O)CC[C@]4(C)C3CC[C@@]21C", "note": "(some centres unmarked)", "NORMALIZED SGLT1 ACTIVITY (%)": 120},
      {"smiles": "Oc1c(Cl)cc(Cl)c2cccnc12", "NORMALIZED SGLT1 ACTIVITY (%)": 48},
      {"smiles": "CN(C)C(=O)Oc1ccc[n+](C)c1.[Br-]", "NORMALIZED SGLT1 ACTIVITY (%)": 105},
      {"smiles": "O=C(O)c1cc(O)c2ccccc2n1", "NORMALIZED SGLT1 ACTIVITY (%)": 97},
      {"smiles": "COC(=O)[C@H]1[C@H]2C[C@H]3c4[nH]c5ccccc5c4CCN3C[C@H]2CC[C@@H]1O.Cl", "NORMALIZED SGLT1 ACTIVITY (%)": 110},
      {"smiles": "CC(C)NC(=N)NC(=N)Nc1ccc(Cl)cc1.Cl", "NORMALIZED SGLT1 ACTIVITY (%)": 130},
      {"smiles": "CC(CN(C)C)CN1c2ccccc2Sc2ccccc21.O=C(O)C(O)C(O)C(=O)O", "note": "(centres unmarked)", "NORMALIZED SGLT1 ACTIVITY (%)": 45},
      {"smiles": "C=Cc1c(C)c2[n]3c1C=c1c(C)c(CC)c4[n]1[Cu]31[n]3c(c(C)c5c3C(=c3c(CCC(=O)[O-])c(C)c([n]31)=C2)C(C(=O)[O-])C5=O)C=4.[Na+].[Na+]", "note": "(centres unmarked)", "NORMALIZED SGLT1 ACTIVITY (%)": 94},
      {"smiles": "O=C(Cc1ccccc1)NO", "NORMALIZED SGLT1 ACTIVITY (%)": 95},
      {"smiles": "CO[C@@]1(NC(=O)C(C(=O)[O-])c2ccc(O)cc2)C(=O)N2C(C(=O)[O-])=C(CSc3nnnn3C)CO[C@@H]21.[Na+].[Na+]", "note": "(some centres unmarked)", "NORMALIZED SGLT1 ACTIVITY (%)": 97},
      {"smiles": "C/C=C(\\C)C(=O)O[C@@H]1c2c(ccc3ccc(=O)oc23)OC(C)(C)[C@@H]1OC(C)=O", "NORMALIZED SGLT1 ACTIVITY (%)": 5},
      {"smiles": "O=C(CCCN1CCN(c2ccccn2)CC1)c1ccc(F)cc1", "NORMALIZED SGLT1 ACTIVITY (%)": 111},
      {"smiles": "CC1(C)CC[C@]2(C)CC[C@]3(C)C(=CCC4[C@@]5(C)CC[C@H](O)C(C)(C)C5CC[C@]43C)C2C1", "note": "(some centres unmarked)", "NORMALIZED SGLT1 ACTIVITY (%)": 91},
      {"smiles": "COc1cc2ccc(=O)oc2c(O)c1O", "NORMALIZED SGLT1 ACTIVITY (%)": 142},
      {"smiles": "CC(=O)OCC(=O)[C@H]1CC[C@H]2[C@@H]3CCC4=CC(=O)CC[C@]4(C)[C@H]3CC[C@]12C", "NORMALIZED SGLT1 ACTIVITY (%)": 114},
      {"smiles": "C[C@H]1OC(n2cc(F)c(=O)[nH]c2=O)C(O)[C@@H]1O", "note": "(some centres unmarked)", "NORMALIZED SGLT1 ACTIVITY (%)": 112},
      {"smiles": "COc1cc2ccc(=O)oc2c(OC)c1OC", "NORMALIZED SGLT1 ACTIVITY (%)": 257},
      {"smiles": "CC1=CC(=O)C2=C(C)CC[C@@H]3[C@H](OC(=O)[C@H]3C)[C@@H]12", "NORMALIZED SGLT1 ACTIVITY (%)": 109},
      {"smiles": "CN[C@@H]1[C@@H](O)C(OC2[C@@H](N)C[C@@H](N)[C@H](O[C@H]3O[C@H](C(C)O)[C@@H](O)[C@H](O)[C@H]3N)[C@H]2O)OC[C@]1(C)O.O=S(=O)(O)O.O=S(=O)(O)O", "note": "(some centres unmarked)", "NORMALIZED SGLT1 ACTIVITY (%)": 82},
      {"smiles": "Cl.Cl.N=C(NCCCCCCNC(=N)NC(=N)Nc1ccc(Cl)cc1)NC(=N)Nc1ccc(Cl)cc1", "NORMALIZED SGLT1 ACTIVITY (%)": 25},
      {"smiles": "O=C(O)c1cn(C2CC2)c2cc(N3CCNCC3)c(F)cc2c1=O", "NORMALIZED SGLT1 ACTIVITY (%)": 76},
      {"smiles": "CC(CN(C)C)CN1c2ccccc2CCc2ccccc21.O=C(O)/C=C\\C(=O)O", "note": "(centres unmarked)", "NORMALIZED SGLT1 ACTIVITY (%)": 51},
      {"smiles": "CC1(C)CC[C@]2(C(=O)O)CC[C@]3(C)C(=CCC4[C@@]5(C)CC[C@@H](O)C(C)(C)C5CC[C@]43C)C2C1", "note": "(some centres unmarked)", "NORMALIZED SGLT1 ACTIVITY (%)": 133},
      {"smiles": "CC1(C)C2CC(=O)O[C@@]3(C)C4=CC(=O)O[C@@H](c5ccoc5)[C@]4(C)CCC3[C@@]2(C)C=C[C@H]1O", "note": "(some centres unmarked)", "NORMALIZED SGLT1 ACTIVITY (%)": 132},
      {"smiles": "COc1ccc(C(=O)c2ccccc2O)c(O)c1", "NORMALIZED SGLT1 ACTIVITY (%)": 111},
      {"smiles": "O=C(O)COc1ccc(Cl)cc1Cl", "NORMALIZED SGLT1 ACTIVITY (%)": 196},
      {"smiles": "CCC1(c2ccc(N)cc2)CCC(=O)NC1=O", "note": "(centres unmarked)", "NORMALIZED SGLT1 ACTIVITY (%)": 108},
      {"smiles": "CCCn1c(=O)c2nc(C3CCCC3)[nH]c2n(CCC)c1=O", "NORMALIZED SGLT1 ACTIVITY (%)": 180},
      {"smiles": "CC(=O)CC1CCCCN1.Cl", "note": "(centres unmarked)", "NORMALIZED SGLT1 ACTIVITY (%)": 86},
      {"smiles": "CC(C)CC(N(C)C)C1(c2ccc(Cl)cc2)CCC1.Cl", "note": "(centres unmarked)", "NORMALIZED SGLT1 ACTIVITY (%)": 28},
      {"smiles": "CCCCc1nc(Cl)c(CO)n1Cc1ccc(-c2ccccc2-c2nnn[nH]2)cc1", "NORMALIZED SGLT1 ACTIVITY (%)": 249},
      {"smiles": "O=C(O)c1cc(O)ccc1O", "NORMALIZED SGLT1 ACTIVITY (%)": 145},
      {"smiles": "C[C@]12CCC(=O)C=C1CCC1C2CC[C@@]2(C)C1CC[C@@H]2O", "note": "(some centres unmarked)", "NORMALIZED SGLT1 ACTIVITY (%)": 98}
    ]}
  ]
}
